Holding throughout (experiment): NCI-60 one-dose screen, 48 h (100 = growth as untreated, 0 = no growth, -100 = all killed)
One experiment concerns HCT-15 colon. Particulars: 10 µM unless noted.
In the next experiment the test system is HT29 colon. As to conditions: 10 µM unless noted.
The next experiment relates to SNB-75 CNS. Particulars: 10 µM unless noted.
A further experiment relates to SNB-19 CNS. Particulars: 10 µM unless noted.
The next experiment has as its system U251 CNS. Particulars: 10 µM unless noted.
The test system of the next experiment is PC-3 prostate. As to conditions: 10 µM unless noted.
The next experiment concerns UACC-62 melanoma. Particulars: 10 µM unless noted.
The subject of the next experiment is LOX IMVI melanoma. Particulars: 10 µM unless noted.
The next experiment deals with SK-MEL-28 melanoma. As to conditions: 10 µM unless noted.
For the next experiment, the system named is SK-MEL-2 melanoma. Particulars: 10 µM unless noted.
A further experiment has as its system EKVX NSCLC. As to conditions: 10 µM unless noted.
The subject of another experiment is SN12C renal. Particulars: 10 µM unless noted.
In a further experiment the test system is UO-31 renal. As to conditions: 10 µM unless noted.
The test system of the next experiment is TK-10 renal. Particulars: 10 µM unless noted.
For a further experiment, the system named is ACHN renal. Particulars: 10 µM unless noted.
A further experiment has as its system CAKI-1 renal. As to conditions: 10 µM unless noted.
The next experiment concerns A498 renal. As to conditions: 10 µM.
For a further experiment, the system named is HL-60(TB) leukemia. Particulars: 10 µM unless noted.
For the next experiment, the system named is CCRF-CEM leukemia. As to conditions: 10 µM unless noted.
The subject of another experiment is SK-MEL-5 melanoma. Particulars: 10 µM unless noted.

About 83,000 compounds went through this panel and 20% of them were active in at least one assay; those are over-represented in the sample as a whole.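 Values shown are percent growth following 48 h exposure of cells in 96-well plates to a single concentration of compound; below 10 was considered active.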 Unmarked numbers belong to inactive results. Activity calls are given as the source filed them.

On to `C/C(=C\c1ccn(-c2ccc(N)cc2C(F)(F)F)n1)[C@@H]1C[C@@H]2O[C@]2(C)CCC[C@H](C)[C@H](O)[C@@H](C)C(=O)C(C)(C)[C@@H](O)CC(=O)O1`, for which the growth in the experiment on HCT-15 colon was 14%; with HT29 colon, 10.5%; in the experiment with SNB-75 CNS, -7.43% (active); with SNB-19 CNS, 21.5%; with U251 CNS, 13.3%; in the experiment with PC-3 prostate, 15.4%. The growth in the experiment with UACC-62 melanoma is 27.7%; with LOX IMVI melanoma it was 26.4%; in the experiment on SK-MEL-28 melanoma, 63.2%; in the experiment with SK-MEL-2 melanoma it was 18.1%; in the experiment on EKVX NSCLC, 33.7%; in the experiment on SN12C renal, 22.6%. For the same compound, the growth with UO-31 renal was 38.2%; in the experiment on TK-10 renal it was 39.8%; in the experiment on ACHN renal, 50%; in the experiment with CAKI-1 renal it was 31.4%; in the experiment with A498 renal, -4.95% (active); in the experiment with HL-60(TB) leukemia, -0.118% (active). Further, the growth in the experiment on CCRF-CEM leukemia was 16.3%.

Consider `Cc1cc(N(CCCl)CCCl)ccc1C=Nc1cccnc1`, for which the growth in the experiment with HCT-15 colon was 84.4%; in the experiment with HT29 colon, 91.6%; with SNB-75 CNS, 60.2%; with SNB-19 CNS, 81.2%; with U251 CNS, 76.1%; in the experiment with SK-MEL-5 melanoma, 77.5%. The growth in the experiment on UACC-62 melanoma is 46.6%; in the experiment with LOX IMVI melanoma, 71.6%; in the experiment on SK-MEL-28 melanoma, 97.5%; in the experiment on SK-MEL-2 melanoma, 101%; in the experiment with EKVX NSCLC, 104%; in the experiment with SN12C renal, 57.2%. In addition, the growth with UO-31 renal was 70.3%; in the experiment with TK-10 renal it was 56.1%; in the experiment on ACHN renal it was 48.3%; in the experiment with CAKI-1 renal it was 12.7%; with A498 renal it was -72.3% (active); with HL-60(TB) leukemia, 41.4%. Further, the growth in the experiment on CCRF-CEM leukemia is 61.4%.

Consider `COc1cccc(C=NC(Cc2cnc[nH]2)C(=O)O)c1O` (stereo not drawn), for which the growth in the experiment on HCT-15 colon was 108%; in the experiment with HT29 colon, 100%; in the experiment with SNB-75 CNS, 86.3%; in the experiment on SNB-19 CNS it was 96.1%; in the experiment with U251 CNS it was 102%; in the experiment with PC-3 prostate it was 51.5%. Also, the growth is 94.2% in the experiment on SK-MEL-5 melanoma; 100% in the experiment with LOX IMVI melanoma; 70% in the experiment with SK-MEL-2 melanoma; 102% in the experiment on EKVX NSCLC; 97.5% in the experiment on SN12C renal; 139% with TK-10 renal. Also, the growth was 97.8% with ACHN renal; 86.5% in the experiment with CAKI-1 renal; 98.2% in the experiment on A498 renal; 189% in the experiment with HL-60(TB) leukemia; 69.6% in the experiment on CCRF-CEM leukemia.

Consider `CC1(C)N=C(N)N=C(N)N1c1ccc(CCC(=O)Nc2ccc(S(=O)(=O)F)cc2)c(Cl)c1`, for which the growth is 48% in the experiment on HCT-15 colon; 15.5% in the experiment on HT29 colon; 59.4% with SNB-75 CNS; 42% in the experiment on SNB-19 CNS; 35% with U251 CNS; 22.2% in the experiment on SK-MEL-5 melanoma. For the same compound, the growth in the experiment with UACC-62 melanoma was 16.9%; with LOX IMVI melanoma, 15.3%; in the experiment with SK-MEL-28 melanoma, 50.4%; in the experiment on SK-MEL-2 melanoma, 48.5%; in the experiment with EKVX NSCLC, 55.1%; in the experiment on SN12C renal, 28.9%. Moreover, the growth with UO-31 renal was 93.1%; in the experiment on TK-10 renal, 42.4%; in the experiment with ACHN renal, 47.9%; with A498 renal it was 34.8%; in the experiment with HL-60(TB) leukemia, 18.3%; with CCRF-CEM leukemia, 44.9%.

As for `O=C(CC1(O)C(=O)N(Cc2ccccc2)c2ccc(Cl)cc21)c1ccc(C(=O)NCC2CCC3(CC2)OOC2(CCCCC2)OO3)cc1` (stereo not drawn), the growth in the experiment on HCT-15 colon is -14.1% (active); in the experiment with HT29 colon it was -69.7% (active); in the experiment on SNB-75 CNS, -61.7% (active); in the experiment with SNB-19 CNS, 30.9%; with U251 CNS it was -81.8% (active); in the experiment on PC-3 prostate, -54.3% (active). The growth in the experiment on UACC-62 melanoma is 53%; in the experiment on LOX IMVI melanoma, -78.5% (active); with SK-MEL-28 melanoma, 58.5%; in the experiment on SK-MEL-2 melanoma it was 2.93% (active); in the experiment with EKVX NSCLC it was -71.1% (active); with SN12C renal, -58.1% (active). Besides, the growth with UO-31 renal was -74.2% (active); in the experiment on TK-10 renal, -91.5% (active); with ACHN renal it was -83.9% (active); in the experiment with CAKI-1 renal it was -94.3% (active); in the experiment on A498 renal, -91% (active); in the experiment with HL-60(TB) leukemia, -62.7% (active). For the same compound, the growth with CCRF-CEM leukemia was -42.7% (active).

For `COC(=O)[C@@H](NC(=O)c1cn(CCC2CCCCC2)c2ccccc12)C(C)(C)C`, the growth in the experiment with HCT-15 colon was 59.9%; with HT29 colon, 69%; in the experiment with SNB-75 CNS, 71.2%; with SNB-19 CNS, 97.5%; in the experiment with U251 CNS, 72.6%; in the experiment on PC-3 prostate, 49.7%. For the same compound, the growth with UACC-62 melanoma is 38.1%; with LOX IMVI melanoma, 54.2%; with SK-MEL-28 melanoma, 85.8%; with EKVX NSCLC, 58.6%; in the experiment with SN12C renal, 65.7%; with UO-31 renal, 39.2%. For the same compound, the growth in the experiment on TK-10 renal was 77.8%; with ACHN renal it was 59.5%; in the experiment on A498 renal it was 84.2%; with HL-60(TB) leukemia it was 60%; in the experiment on CCRF-CEM leukemia, 72%.

Take `CCn1c2ccccc2c2cc(C(=O)c3ccc(C)c4ccccc34)ccc21`: the growth in the experiment with HCT-15 colon is 15.7%; with HT29 colon, -7.41% (active); with SNB-75 CNS, 51%; in the experiment with SNB-19 CNS, 20.7%; in the experiment on U251 CNS, 10.3%; with PC-3 prostate, 18.7%. For the same compound, the growth was 1.49% (active) with UACC-62 melanoma; 1.21% (active) in the experiment with LOX IMVI melanoma; 17.9% with SK-MEL-28 melanoma; 24% in the experiment on SK-MEL-2 melanoma; 32% in the experiment with EKVX NSCLC; 22.7% in the experiment on SN12C renal. The growth is 30.5% in the experiment on UO-31 renal; 38% in the experiment with TK-10 renal; 23.9% in the experiment on ACHN renal; 28.8% in the experiment with CAKI-1 renal; 7.13% (active) with A498 renal; 8.9% (active) in the experiment on HL-60(TB) leukemia. Besides, in the experiment on CCRF-CEM leukemia, the growth was 18.2%.

`CCC[CH2][Sn]([CH2]CCC)([CH2]CCC)[O]c1ccc(Cl)cc1Cl`: the growth was -62.5% (active) in the experiment with HCT-15 colon; -52.3% (active) in the experiment with HT29 colon; -93.6% (active) in the experiment with SNB-75 CNS; -81% (active) with SNB-19 CNS; -74% (active) in the experiment on U251 CNS; -99.8% (active) with SK-MEL-5 melanoma. Moreover, the growth was -88.4% (active) in the experiment with UACC-62 melanoma; -81.4% (active) with LOX IMVI melanoma; -96.9% (active) in the experiment with SK-MEL-28 melanoma; -66.9% (active) in the experiment on SK-MEL-2 melanoma; -51.7% (active) with EKVX NSCLC; -69% (active) in the experiment on SN12C renal. The growth with UO-31 renal was -85.3% (active); with TK-10 renal, -91.7% (active); in the experiment with ACHN renal, -69.5% (active); in the experiment on CAKI-1 renal it was -56.6% (active); with A498 renal it was -98.1% (active); with HL-60(TB) leukemia, -23.9% (active).

Take `O=C(O)C(O)C(O)C1[O][Sb]([c]2ccc([N+](=O)[O-])cc2)[O]C1CO` (stereo not drawn): the growth is 95.8% in the experiment with HCT-15 colon; 101% in the experiment on HT29 colon; 99.1% in the experiment with SNB-75 CNS; 94.9% in the experiment on SNB-19 CNS; 101% with U251 CNS; 103% in the experiment on SK-MEL-5 melanoma. The growth was 91.9% in the experiment with UACC-62 melanoma; 101% in the experiment on LOX IMVI melanoma; 106% in the experiment on SK-MEL-28 melanoma; 115% with SK-MEL-2 melanoma; 105% in the experiment with EKVX NSCLC; 90.4% with SN12C renal. The growth with UO-31 renal is 96.4%; with TK-10 renal it was 98.4%; in the experiment on ACHN renal, 101%; in the experiment on CAKI-1 renal it was 102%; in the experiment with A498 renal, 83.6%; in the experiment with HL-60(TB) leukemia, 92.8%. In addition, in the experiment on CCRF-CEM leukemia, the growth was 98.5%.

For the compound `CC(C)CCC1(CCCl)C(=O)NC(=O)NC1=O`, the growth in the experiment with HCT-15 colon is 98.9%; with HT29 colon, 109%; in the experiment with SNB-75 CNS, 85.3%; in the experiment with SNB-19 CNS it was 97.7%; in the experiment with U251 CNS, 94.4%; with PC-3 prostate, 98.8%. Further, the growth in the experiment on SK-MEL-5 melanoma is 97.4%; with LOX IMVI melanoma, 97%; in the experiment on SK-MEL-2 melanoma, 104%; in the experiment on SN12C renal it was 95.6%; in the experiment with UO-31 renal it was 91%; with TK-10 renal it was 100%. The growth in the experiment on ACHN renal was 102%; in the experiment with CAKI-1 renal it was 94.6%; in the experiment with A498 renal it was 89.4%; in the experiment with HL-60(TB) leukemia, 108%.

In the case of `Cn1cc(-c2csc(-c3cn(CCN4CCOCC4)c4ccccc34)n2)c2cccnc21`, the growth with HCT-15 colon was 46.5%; in the experiment with HT29 colon, 70.4%; in the experiment on SNB-75 CNS it was 74.5%; with SNB-19 CNS, 84.4%; in the experiment with U251 CNS it was 67.3%; in the experiment on PC-3 prostate it was 20.5%. Further, the growth with SK-MEL-5 melanoma is 17.6%; in the experiment with LOX IMVI melanoma, 67.1%; in the experiment with SK-MEL-2 melanoma, 68.8%; in the experiment on EKVX NSCLC it was 55.1%; with SN12C renal it was 77.4%; in the experiment with UO-31 renal it was 34.9%. Further, the growth is 87.9% with TK-10 renal; 63% in the experiment with ACHN renal; 85.1% in the experiment on A498 renal; 36.1% in the experiment with HL-60(TB) leukemia; 36.9% with CCRF-CEM leukemia.

(Values after PubChem BioAssay (NCI).)
